Calls of active or inactive are those of the source. No rule for the calls is given here.
Experiment: xanthine oxidase superoxide generation blockade – biochemical, counter-screen for NOX1 inhibitor project, late-stage follow-up (AID 2556)
Conditions: xanthine oxidase superoxide assay

SMILES	IC50
COc1cc(-c2nc(-c3ccccc3)c(-c3ccccc3)[nH]2)ccc1O	11.2 µM (inactive)
CN(C)c1ccc(NC(=O)Nc2ccc(OCc3ccccc3)cc2)cc1	2 µM (active)
FC(F)(F)c1ccc2c(c1)Nc1ccccc1S2	20.7 µM (inactive)
c1ccc2c(c1)Nc1nc3ccccc3nc1N2	3.5 µM (active)
Cc1cc(Cl)ccc1NC(=S)NNC(=S)Nc1ccc(F)cc1	11 µM (inactive)
O=C(Oc1ccccc1N1CCCCC1)c1sc2ccccc2c1Cl	11.1 µM (inactive)
